In the library only some 19% were active in any assay of this set; here they are far more common.
TDP1 cell noCPT = qHTS for Inhibitors of human tyrosyl-DNA phosphodiesterase 1 (TDP1): qHTS in cells in absence of CPT | 420,000 compounds, 15% hits | AID 686978, 2013 | DT40 Tdp1-/- hTDP1 cells, no CPT, ATP luminescence, 48 h | Potency, µM (highest dose often 46.2 µM), for the others: at the highest dose activity change, negative = growth inhibition, most hits filed as inhibitors; note: potency is the fitted concentration of half-maximal effect; nearly all actives have a fitted effect of over 55% in size
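DT40 Tdp1-/-;hTDP1 cells, no CPT (DMSO vehicle only), 400 cells/well; compounds pin-transferred; ≥48 hr, 37 °C; CellTiter-Glo 30 min RT dark, luminescence read.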
IL1B secr inh = qHTS for Inhibitors of Inflammasome Signaling: IL-1-beta AlphaLISA Primary Screen | 360,000 compounds, 4.7% hits | THP-1 LPS/ATP IL-1B secretion, AlphaLISA, 16 h; stronger effect = lower value | AID 743279, 2014 | activity change, % at 57.5 µM; in the data active = activity change below about -50%; inconclusive = mostly about -30% to -49%
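Secreted IL-1B measured by AlphaLISA bead assay after 16 h compound exposure of THP-1 cells; compounds (final up to 57.5 uM) added 1 h before LPS (250 ng/mL) and ATP (1.25 mM) stimulation; lower signal means less secretion.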
DT40 TDP1 CPT = qHTS for Inhibitors of human tyrosyl-DNA phosphodiesterase 1 (TDP1): qHTS in cells in presence of CPT; chicken DT40 Tdp1-/-;hTDP1 cells + 20 nM CPT, ATP luminescence, 48 h; Potency, µM (series often up to 46.2 µM), without a hit: at the top dose activity change, negative = growth inhibition, actives largely listed as inhibitors; 420,000 compounds, 12% hits; note: potency is the fitted concentration of half-maximal effect; nearly all actives have a fitted effect of over 55% in size
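Cell growth measured by CellTiter-Glo luminescence after a minimum 48 h, 37 C compound exposure with 20 nM CPT in Tdp1-knockout DT40 cells stably expressing hTDP1, seeded 400/well; qHTS titration format.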
HT1080-NT tox = qHTS for induction of synthetic lethality in tumor cells producing 2HG: qHTS for the HT-1080-NT fibrosarcoma cell line; 360,000 compounds, 1.6% hits; HT-1080-NT fibrosarcoma viability, CellTiter-Glo ATP luminescence, 48 h; Potency, µM (doses to about 46.1 µM), for the others: top-dose activity, negative = less viability, actives largely listed as cytotoxic;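 note: NT is the 2HG producing partner of a matched IDH1 knockdown line; potency is the fitted concentration of half-maximal effect; 0% = DMSO-treated cells and -100% = media-only wells without cells; nearly all actives have a fitted effect of over 55% in size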
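Viability of the 2HG-overproducing fibrosarcoma line after 48 hours of compound exposure at 37 degrees C was determined by luminescence with CellTiter-Glo, and concentration-effect curves were then fitted and categorized.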
HT1080 IDH1KD tx = qHTS for induction of synthetic lethality in tumor cells producing 2HG: qHTS for the HT-1080-IDH1KD cell line; 360,000 compounds, 2% hits; Potency, µM (highest dose often 46.1 µM), for inactives: top-dose activity, negative = toxicity, hits mostly cytotoxic; HT-1080 IDH1 knockdown viability, ATP luminescence, 48 h;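 note: potency is the fitted concentration of half-maximal effect; 0% = DMSO wells and -100% = cell-free medium wells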
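In this qHTS, HT-1080 cells depleted of IDH1 are exposed for 48 h at 37 °C to compound titrations. Toxicity is scored from CellTiter-Glo luminescence, with DMSO as full viability and medium alone as none.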
* hit, by the source's call; ? = inconclusive; / = no result shown; [ ] = dose if it differs, or a comment. Unless noted, calls come from the whole dose curve; as a rule, active = well fitted curve in the direction sought with a large enough effect; inconclusive = small, poorly fitted or top-dose-only effect, or another doubt; inactive = no such curve, though single readings can be large; an effect the other way counts as inactive or inconclusive. Unless noted, % is set by controls: 0 for no effect and ±100 for the full control effect.

SMILES | TDP1 cell noCPT | IL1B secr inh | DT40 TDP1 CPT | HT1080-NT tox | HT1080 IDH1KD tx
O=C1NC(c2cccc(OCc3ccccc3)c2)Nc2ccccc21 (configuration not stated) | 1.2µM* | 26 | 1.5µM* | ? | 0.58µM*
c1csc(C2=NNC(=NC3CCCCC3)SC2)c1 | 23µM* | -13 | ? | -11% | 10%
Cc1nc2ccccc2n1CC(O)COCC1CC=CCC1 (configuration not stated) | 10µM* | ? | 15µM* | -2% | -7%
Cc1nn(-c2ccccc2)c(-n2cccc2)c1C(=O)NCc1ccccc1Cl | 26µM* | / | 21µM* | / | /
COc1ncnc2c1oc1ccccc12 | -28% | 15 | -4% | -2% | 1%
O=c1cc(-c2ccccc2)nc(SCc2nc(-c3ccc(Cl)cc3)no2)[nH]1 | -8% | / | -11% | / | /
CCN1C(=O)C(F)(CC)C(=O)c2ccccc21 (configuration not stated) | -1% | 14 | 7% | 7% | 6%
CN(C)CCCN(C(=O)CCc1ccccc1)c1nc2ccc(F)cc2s1 | 16µM* | -18 | -19% | -5% | -4%
Cc1ccc(C(=O)NC(=C(Cl)Cl)S(=O)(=O)c2ccc(Cl)cc2)cc1 | 18µM* | -64* | ? | ? | ?
CCSc1ncc(Cl)c(C(=O)N(Cc2ccccc2Cl)C2CCS(=O)(=O)C2)n1 (configuration not stated) | 15µM* | / | 18µM* | / | /
COC(=O)COc1ccc(-c2ccc(F)cc2)cc1C=O | ? | -12 | ? | -26% | -4%
Cn1c(SCc2ccc(F)cc2)nc2ccc(C(=O)NCc3cccc(Cl)c3)cc21 | ? | / | 16µM* | / | /
CC1=C(C#N)C(NC(=O)c2ccccc2)(C(F)(F)F)C(=O)N1 (configuration not stated) | -3% | / | -16% | / | /
O=C(Nc1ccccc1F)c1csc([C@@H]2C[C@H](O)[C@@H](CO)O2)n1 | -2% | 22 | -14% | ? | 13%
O=C(C1CC1)N1CCN(c2nc3ccccc3s2)CC1 | -11% | -10 | -24% | 0% | 0%
O=C(NCC(=O)N1CC=C(c2ccccc2)CC1)c1ccc(OC(F)F)cc1 | 7.3µM* | 25 | 7.3µM* | ? | -16%
COc1ccccc1-c1cc(C(=O)NCCCN2CCOCC2)no1 | -17% | -7 | -15% | 16% | 8%
Cc1cc(/C=N/Nc2nc(N3CCOCC3)nc(N3CCOCC3)n2)c(C)n1-c1ccccc1 | ? | -1 | -26% | ? | -6%
NC(Cc1ccc(C(F)(F)F)cc1)c1csc(NC(=O)Nc2ccccc2)n1 (configuration not stated) | ? | 0 | 13µM* | ? | 16µM*
CC(=O)n1cc([C@@H]2C=C(C(=O)NCc3ccccc3)O[C@H](OCCCCO)C2)c2ccccc21 | 18µM* | -1 | ? | 0% | -4%
Oc1ccc(C[C@H]2CNC(=S)N2CC2CCCN2C[C@H](Cc2ccc(O)cc2)N2C[C@H](Cc3ccccc3)N(CC3CCCCCC3)C2=S)cc1 (some centres not stated) | 4.1µM* | -66* | 10µM* | -11% | -22%
O=C1C2C3C=CC(C3)C2C(=O)N1Cc1cccnc1 (configuration not stated) | -1% | 6 | -2% | 8% | 5%
Cc1ccc(S(=O)(=O)NN=C2CC3CCC2(C)C3(C)C)cc1 (configuration not stated) | ? | 32 | ? | -5% | -4%
COc1ccc(N2CCN(S(=O)(=O)c3csc(C(N)=O)c3)CC2)cc1 | -5% | / | -15% | / | /
C=CCNC(=O)Nc1ccc(Cl)cn1 | 19% | 26 | -18% | 2% | 0%
SMILES | TDP1 cell noCPT | IL1B secr inh | DT40 TDP1 CPT | HT1080-NT tox | HT1080 IDH1KD tx
CC1CCN(c2nc3ccc(C(=O)NCc4ccccc4)cc3s2)CC1 | -18% | / | -23% | / | /
Cc1cc(C)cc(C(O)c2ncc(-c3ccccc3)[nH]2)c1 (configuration not stated) | -17% | 1 | -27% | 7% | -3%
Cc1ccc(-n2c(=O)c3c4c(sc3n(Cc3ccccc3C)c2=O)CCC4)cc1C | -11% | / | -18% | / | /
CCCCCCNC(=O)c1cc(S(=O)(=O)N2CCc3ccccc32)ccc1F | ? | 23 | ? | 1% | -2%
COc1ccc(CCCc2nnc(SCC(=O)N/N=C\c3ccc(O)c(OC)c3)o2)cc1C | ? | -25 | 15µM* | -12% | -20%
CC(C)Nc1nnc(SCC(=O)c2c(N)n(Cc3ccccc3)c(=O)n(C)c2=O)s1 | -14% | 19 | ? | -27% | -22%
Cc1cccc(CCNC(=O)C2CCC(CNS(=O)(=O)c3cccs3)CC2)c1 (configuration not stated) | ? | 1 | ? | -1% | 7%
CSc1cccc(NC(=O)c2nnn(CC(=O)Nc3cc(C)cc(C)c3)c2N)c1 | 6.5µM* | 4 | ? | ? | ?
Cc1ccc(CNC(=O)CN(c2cccc(C)c2C)S(=O)(=O)c2ccccc2)cc1 | 16µM* | / | 16µM* | / | /
COc1ccc(C(=O)CN2CCN(c3cc(C)nc4ccccc34)CC2)cc1 | 29µM* | 0 | 26µM* | -3% | -1%
CCOC(=O)C1(Cc2ccc(OC)cc2)CCN(C(=O)c2cc(C)on2)CC1 | ? | -10 | -26% | 3% | 0%
Cc1cc(C)c[n+](CC(=O)c2ccc(C)c([N+](=O)[O-])c2)c1 | 19% | -13 | 2% | -12% | -2%
CC(=O)c1ccc(NC(=O)CSc2nnc(-c3ccoc3C)n2Cc2ccccc2)cc1 | -27% | -67* | ? | -5% | -2%
CCn1c(SCC(=O)Nc2nncs2)nnc1C(C)NC(=O)c1ccccc1Br (configuration not stated) | -22% | -20 | 4% | -3% | 13%
CCCCC(=O)NC(c1ccccc1OC)c1ccc2cccnc2c1O (configuration not stated) | 18µM* | 180 | 21µM* | ? | 2.6µM*
CCc1cc2c(=O)c(-c3ccc4c(c3)OCCO4)c(C)oc2cc1OS(C)(=O)=O | 26µM* | -27 | ? | -28% | ?
CCCc1nn(C)c2c(=O)[nH]c(-c3cc(S(=O)(=O)Nc4ccc(NC(C)=O)cc4)ccc3OCC)nc12 | ? | ? | 10µM* | -7% | -8%
